Source: PubChem
Compounds with a hit are over-represented: about 17% of the library has one in this group of screens.
TDP1 inh: inhibitors of human tyrosyl-DNA phosphodiesterase TDP1 | Q9NUW8 | recombinant TDP1, AlphaScreen DNA substrate cleavage | Potency, µM (top dose mostly 130 µM), usual class: inhibitors | actives 0.28% (n = 350,000); note: nearly all actives have a fitted effect of over 40% in size
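Recombinant E. coli-expressed Tdp1 (1 nM) preincubated with compound 15 min at RT, then 5'-biotin/3'-phosphotyrosine-FITC DNA substrate (15 nM) added for 5 min. AlphaScreen beads (10 ug/ml) added, 10 min RT; tyrosine-FITC cleavage read as signal loss.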
DT40 TDP1 CPT: growth inhibition of DT40 Tdp1-/-;hTDP1 cells with camptothecin (screen for TDP1 inhibitors); chicken DT40 Tdp1-/-;hTDP1 cells + 20 nM CPT, ATP luminescence, 48 h; actives 12% (n = 420,000); Potency, µM (doses to about 46.2 µM), hits mostly inhibitors; note: nearly all actives have a fitted effect of over 55% in size
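Cell growth measured by CellTiter-Glo luminescence after a minimum 48 h, 37 C compound exposure with 20 nM CPT in Tdp1-knockout DT40 cells stably expressing hTDP1, seeded 400/well; qHTS titration format.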
ClpP mod: qHTS Assay for Activators of ClpP | ATP-dependent Clp protease proteolytic subunit (Bacillus subtilis (strain 168)), P80244 | purified B. subtilis ClpP, FRET peptide cleavage, 20 min | Potency, µM (highest dose often 57.5 µM) | actives 1.9% (n = 340,000) | AID 651965, 2013; active = well fitted falling curve with a large enough effect; inconclusive = small, poorly fitted or top-dose-only effect; inactive = no such curve, though single readings can be large or run the other way; note: the source files actives as falling curves though it sought activators and does not explain the sign; nearly all actives have a fitted effect of over 65% in size
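Buffer: 100 mM Tris/HCl pH8, 100 mM KCl, 0.05% low protease BSA, 2.5% glycerol, 0.01% Tween-20. ClpP 10 microg/mL final; 20 min RT; delta FRET normalized to ADEP and DMSO controls.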
DT40 TDP1 no CPT: qHTS for Inhibitors of human tyrosyl-DNA phosphodiesterase 1 (TDP1): qHTS in cells in absence of CPT | DT40 Tdp1-/- hTDP1 cells, no CPT, ATP luminescence, 48 h | actives 15% (n = 420,000) | Potency, µM (highest dose often 46.2 µM), usual class: inhibitors; note: nearly all actives have a fitted effect of over 55% in size
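A cellular qHTS used chicken DT40 cells lacking endogenous Tdp1 but carrying stably transfected human TDP1. Compounds were applied without camptothecin, and cell growth kinetics were judged by ATP-dependent luminescence after ≥48 hr.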
Numbers stand for hits; - = inactive; ? = inconclusive; . = no result given; [ ] = another dose, or the depositor's remark. Unless noted, calls come from the whole dose curve; as a rule, active = well fitted curve in the direction sought with a large enough effect; inconclusive = small, poorly fitted or top-dose-only effect, or another doubt; inactive = no such curve, though single readings can be large; an effect the other way counts as inactive or inconclusive.

SMILES	TDP1 inh	DT40 TDP1 CPT	ClpP mod	DT40 TDP1 no CPT
O=C(Cc1ccccc1F)NCC1(N2CCOCC2)CCCCC1	-	-	.	-
CCc1ccc(NC(=O)CSc2nccn(-c3ccc4c(c3)OCCO4)c2=O)cc1	.	18.4µM	-	?
CC1(C)ON=C(c2ccc(C(F)(F)F)cc2)NC1=O	.	?	-	-
Cc1ccc(-c2nc(CSc3nc4ccccc4c(=O)n3C)cs2)cc1	-	18µM	-	26µM
CCN1C2=NCCCN2c2cc(C)c(C)cc21	-	?	28.2µM	?
Cc1ccc2[nH]c(=O)c(CN(CCCO)Cc3nnnn3Cc3ccco3)cc2c1	-	?	-	?
CCN(C[C@H]1N[C@@](Cc2ccccc2)(C(=O)OC)[C@H]2C(=O)N(Cc3ccccc3)C(=O)[C@@H]12)C(C)=O	-	-	-	-
COc1ccc(/C=N/NC(=S)Nc2ccccc2[N+](=O)[O-])cc1O	-	6.5µM	-	4.6µM
Cc1cccc(N2CCN(C(=O)c3ccc4c(Cl)c5c(nc4c3)CCCC5)CC2C)c1 (centres undefined)	-	-	-	?
CCn1c(=O)c(=O)[nH]c2cc(C(=O)NC(C)c3ccc(S(N)(=O)=O)cc3)ccc21 (centres undefined)	-	-	.	-
CC(=O)CSc1nsc(SCC(C)=O)c1C#N	-	18µM	-	18µM
CSc1nc2ccccc2cc1/C=C(\C#N)c1ccccc1	-	?	-	?
CCCS(=O)(=O)N1CCCC(C(=O)NCCOC)C1 (centres undefined)	-	-	-	-
Cc1ccc2c(CC(=O)Nc3cccc(S(=O)(=O)N4CCOCC4)c3)coc2c1	-	?	-	-
O=S(=O)(c1ccc2nc(Nc3ccc(F)cc3)ccc2c1)N1CCCC1	-	-	-	-
CCCNC(=O)CSc1nc2ccccc2nc1Cc1ccc(Cl)cc1	-	-	-	?
COc1ccc(Cl)cc1NC(=O)CN(C)C(=O)c1ccc(COc2ccccc2)cc1	.	?	-	?
Cc1ccc(N=Cc2ccc(O)cc2O)cc1F	-	?	-	21µM
C/C(=N/NC(=O)c1ccc(C(C)(C)C)cc1)c1ccccn1	.	0.461µM	-	0.231µM
Cc1cc(N2CCCC2)ccc1/C=C1\NC(=S)N(C)C1=O	-	4.6µM	-	3.3µM
CCCN(CC(=O)Nc1ccccc1C)C(=O)c1ccc(S(=O)(=O)N2CCCCCC2)cc1	-	-	-	-
CCCc1[nH]nc2c1C(c1cc(OC)cc(OC)c1)C(C#N)=C(N)O2 (centres undefined)	-	-	-	-
COc1ccc2cc(C(=O)/C=C/c3cc(OC)c(O)c(OC)c3)ccc2c1	.	10µM	.	9.2µM
CC(C)COCc1ccc(O)c2ncccc12	-	0.92µM	.	0.65µM
Cc1ccc(N/N=C(\Cc2nc3ccccc3[nH]2)c2ccccc2)cc1	-	0.82µM	-	0.65µM
SMILES	TDP1 inh	DT40 TDP1 CPT	ClpP mod	DT40 TDP1 no CPT
CCC1CN(C(=O)N2CCC(C(=O)NCCc3ccccc3C)CC2)c2ccccc2O1 (centres undefined)	-	?	-	21µM
O=C1CC(N2CCN(Cc3ccc4c(c3)OCO4)CC2)C(=O)N1c1cccc2ccccc12 (centres undefined)	-	-	-	-
CN(c1ccccc1)S(=O)(=O)c1cccc(NC(=O)COc2ccccc2)c1	-	?	-	?
CC(C(=O)Nc1ccccc1-c1ccccc1)N1CCN(Cc2ccccc2)CC1 (centres undefined)	-	?	.	?
Cc1ccccc1CN1N=C(/C=C/c2ccccc2)CCC1=O	-	-	.	23µM
O=C(NCc1ccccc1)c1cccc(NC(=O)C2CCC2)c1	.	-	-	-
CCOc1ccccc1-c1nn2c(Cc3ccccc3)nnc2s1	-	-	25µM	-
COc1ccccc1N1CCN(C(=O)c2ccc3c(c2)CCN3S(=O)(=O)c2ccccc2)CC1	-	8.2µM	-	2.9µM
CN1CCN(C(=S)Nc2ccccc2Cl)CC1	-	-	-	?
Cc1nc2cc(NC(=O)N3CCN(c4ccccn4)CC3)ccc2o1	-	-	25.1µM	-
CCN(CC)C(=O)Cn1cc(S(=O)(=O)CC(=O)NCc2ccc(F)cc2)c2ccccc21	-	-	-	-
COc1ccc(Cl)cc1NC(=O)NNC(=O)C(=O)Nc1ccc(F)cc1	.	-	-	-
CCn1c(SCC(=O)NC2CC2)nnc1-c1ccc(C)cc1	-	-	-	-
CCOC(=O)c1c(NC(=O)C2CCCN(S(=O)(=O)c3ccccc3)C2)sc2c1CCCC2 (centres undefined)	-	8.2µM	?	9.2µM
NC(=O)c1cc(S(=O)(=O)N2CCOCC2)ccc1N1CCCC1	-	-	-	-
CC(C)C(=O)OCc1cc(=O)n2nc(C3CCCCC3)sc2n1	-	-	-	-
CCOC(=O)c1c(C)[nH]c(C(=O)COC(=O)c2ccc([N+](=O)[O-])o2)c1C	-	16µM	-	26µM
COc1cc(=O)n2c(c1C(=O)NCc1cccc(F)c1)CCN(Cc1cccnc1)CC2	.	-	.	-
COCCn1c(C)cc(C(=O)CSc2nc3ccccc3s2)c1C	-	13µM	-	18µM
CCn1cc(/C=C/C(=O)Nc2c(C)nn(Cc3ccccc3)c2C)cn1	-	?	-	9.2µM
CSCCC(C(=O)Nc1c(C)cccc1C)N1CCN(C/C=C/c2ccccc2)CC1 (centres undefined)	.	?	-	13µM
COc1ccc(OC)c(C2SCCN2S(=O)(=O)c2cccc(C(F)(F)F)c2)c1 (centres undefined)	-	16µM	-	?
Cn1cnc2c(=O)oc3ccc(S(=O)(=O)N4CCN(c5cccc(C(F)(F)F)c5)CC4)cc3c21	-	-	-	-
CC1CCCN(S(=O)(=O)c2cccc(C(=O)NCCCN3CCCC3=O)c2)C1 (centres undefined)	.	-	-	-
CCCCN(C(=O)CN1CCOCC1)c1c(N)n(CC(C)C)c(=O)[nH]c1=O	-	-	-	-
SMILES	TDP1 inh	DT40 TDP1 CPT	ClpP mod	DT40 TDP1 no CPT
CC(C)(C)c1ccc(C(=O)N2CCC(C(=O)NC3CCCCCC3)CC2)cc1	.	?	.	21µM
Cc1nn(C)c(C)c1S(=O)(=O)N1CCCC(C(=O)N2CCN(c3ccc(Cl)cc3)CC2)C1 (centres undefined)	-	11.6µM	-	6.51µM
O=C1C(NS(=O)(=O)c2cccs2)=C(N2CCN(c3cccc(Cl)c3)CC2)C(=O)c2ccccc21	-	20.6µM	-	23.1µM
CCn1c2ccc(C)cc2c2nnc(NN)nc21	-	18µM	-	9.2µM
COc1ccc(C2C(=O)N(C3CCC(C)CC3)CC(=O)N2CCC2=CCCCC2)cc1OC (centres undefined)	-	23µM	-	23µM
COc1ccc(CN(C(=O)c2ccc3c(c2)OCCO3)C(C(=O)NC2CCCCC2)c2ccc3ncccc3c2)cc1 (centres undefined)	-	?	-	18µM
